proKLK7 act: activators of human kallikrein-7 zymogen. purified proKLK7, EDANS-DABCYL substrate fluorescence; 100% is mature enzyme control, 0% vehicle. 370,000 compounds, 0.9% hits. activation, % at 7 µM;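 active means activation above the mean of all tested compounds plus 3 SD, computed per campaign excluding outliers beyond control limits, cut at about 13% in these data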
ADAM10 inh: inhibitors of human ADAM10; O14672; 370,000 compounds, 0.62% hits; recombinant ADAM10, EDANS/DABCYL FRET peptide cleavage, 3 h; AID 720582; inhibition, % at 7 µM;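 active means inhibition above a per-campaign cutoff equal to the mean of compounds falling between control-based bounds plus 3 SD, cut at about 20% in these data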
ADAM17 inh: ADAM17 inhibition, QFRET primary screen; recombinant ADAM17, EDANS/DABCYL FRET peptide cleavage; 370,000 compounds, 0.83% hits; inhibition, % at 6.95 µM;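 active means inhibition above the mean of compounds lying between control limits plus 3 SD, set per campaign, cut at about 8.5% in these data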
PLC-gamma1 inh: inhibitors of human phospholipase C gamma1 | P19174 | purified PLC-gamma1, fluorogenic substrate, fluorescence | inhibition, % at 12.2 µM | 370,000 compounds, 0.84% hits | AID 720700; in the data active means inhibition above about 9.5%
PLC-beta3 inh: blocks human PLC-beta3 enzyme activity; Q01970; Purified PLC-beta3, fluorogenic substrate, fluorescence; inhibition, % at 12.2 µM; 370,000 compounds, 0.18% hits; AID 720704; in the data active means inhibition above about 11%
Of the large screens only hits and unclear results are named; the others gave an inactive call. The list is not random: actives were taken first. Their share in the collection is about 2.9%.

CC1(c2cccc(Br)c2)NC(=O)N(CC(=O)Nc2cccnc2Cl)C1=O (stereo not drawn)	PLC-gamma1 inh 10.5
Oc1ccc(C2C=C(c3ccc(F)cc3)Nc3ncnn32)cc1 (stereo not drawn)	proKLK7 act 26.5
C=C[C@@H]1c2cc(C)ccc2N(S(=O)(=O)c2ccc(C)cc2)[C@H](c2ccc(OC(C)=O)cc2)C1(C#N)C#N	none
O=C(OCCN1CCCC12CCC(c1ccccc1)CC2)c1ccccc1 (stereo not drawn)	none
CC(C)(C)OC(=O)NCCCCCNC(=O)c1nc[nH]c1C(=O)NCc1ccc(CNC(=O)OC(C)(C)C)cc1	ADAM10 inh 23, ADAM17 inh 12
CC1CCN(S(=O)(=O)c2ccc(NC(=O)Cn3nnc(-c4ccccc4)n3)cc2)CC1	ADAM17 inh 10
O=C(CCc1c[nH]c2ccccc12)Nc1ccc(Nc2ccccc2)cc1	none
COc1ccc(O)c(/C=N/Nc2nc(Nc3ccccc3)nc(-n3nc(C)cc3C)n2)c1	ADAM17 inh 10.8
CC(C)c1[nH]nc2c1C(c1ccccc1)N(c1ccccc1)C2=O (stereo not drawn)	none
COc1ccc(CNC(=O)CSc2nc3c([nH]2)c(=O)n(C)c(=O)n3C)cc1	none
CCCCSc1nsc(NC(C)=O)n1	none
Cc1cc(C)c(C)c(OCC(=O)NCC2CCCO2)c1 (stereo not drawn)	PLC-gamma1 inh 12.1
S=C(Nc1ccc(Oc2ccccc2)cc1)NC1CCCCCC1	ADAM17 inh 9.5
Cc1cc(NC(=O)Cc2cn(Cc3ccccc3)c3ccccc23)ccc1Oc1cccnc1	none
CCOC(=O)[C@@H]1[C@H]2COc3ccc(Br)cc3[C@H]2N2C(=O)N(c3ccc(C(F)(F)F)cc3)C(=O)[C@]12C	ADAM10 inh 24
C=CCC[C@H](Cc1ccc(F)cc1)C(=O)OC[C@@H](NC(=O)[C@@H](CC=C)CC(=O)N[C@@H](CO)Cc1ccccc1)C(C)(C)C	ADAM10 inh 20
C[C@H]1[C@@H](OC(=O)NCc2ccccc2)CC[C@@]23CCCN2C(=O)CCC[C@@H]13	none (no result: proKLK7 act)
COc1ccc2c(c1)N[C@@](CCNC=O)(c1[nH]c3ccccc3c1CCNC=O)C2=O	none (no result: proKLK7 act)
Cc1ccc(/C=c2\s/c(=C(/C#N)C(=O)N3CCCC3)n(Cc3ccco3)c2=O)s1	ADAM10 inh 20.1
O=C(Nc1cccc(S(=O)(=O)N2CCOCC2)c1)c1ccco1	none
O=C(c1ccc(F)cc1)c1cc2ccc(O)cc2oc1=O	none
O=C(Nc1cccc(Cl)c1)OC1CCC12CCC(c1ccccc1)CC2 (stereo not drawn)	none
CCOC(=O)c1cc2sccc2n1CC(=O)OC	none
Cc1ccc(S(=O)(=O)N2CCN(C)CC2c2ccccc2)cc1 (stereo not drawn)	none
O=C1SC(SC(=Nc2ccccc2)Nc2ccccc2)C(=O)N1c1ccccc1 (stereo not drawn)	PLC-beta3 inh 14.2
CC(=O)c1c(C)oc2ccc(NS(=O)(=O)c3ccc(O)c(C(=O)O)c3)cc12	PLC-gamma1 inh 10.9
COC(=O)C1=C(C)N(C)C(=NCC2CC2)NC1c1ccc(F)cc1 (stereo not drawn)	none
CCc1nc2ccc(C(=O)N3CCCC(C(N)=O)C3)cn2c1N(C=O)CC (stereo not drawn)	none
CCCNC(=O)N1[C@@H](CO)[C@H](c2ccc(C3=CCCC3)cc2)[C@@H]1CN(CC)S(=O)(=O)c1ccccc1[N+](=O)[O-]	none
COc1ccc(NC(=O)C2CCCN(S(=O)(=O)c3ccccc3)C2)c(OC)c1 (stereo not drawn)	PLC-gamma1 inh 12
C#CCCCN([C@@H](CC(C)C)C(=O)OC)S(=O)(=O)c1ccccc1Br	ADAM17 inh 8.6
COc1ccc(CCC(=O)Nc2cc(Cl)ccc2OC)cc1	none
COC(=O)c1cccc(NC(=O)c2ccc[n+]([O-])c2)c1	PLC-gamma1 inh 10.7
O=C(NCCc1ccccc1)OCc1cn(-c2ccc(Cl)cc2)nn1	none
CCN=C1NC(c2ccccc2C(F)(F)F)C(C(=O)OC)=C(C)N1Cc1ccc(C(F)(F)F)cc1 (stereo not drawn)	none
NC(=O)c1ccc(N=C2C(=O)Nc3ccc([N+](=O)[O-])cc32)cc1	PLC-gamma1 inh 11
COc1ccc(/C=N/NC(=O)NC23CC4CC(CC(C4)C2)C3)c(OC)c1	none
COc1ccccc1CC(=O)Nc1ccc(Cl)cc1C(=O)O	none
CCOC(=O)c1oc2ccc(CNC(C)(C)C)c(Cl)c2c1C	PLC-gamma1 inh 12
CNc1ccc(C(=O)OCC(=O)NC(=O)NC2CCCC2)cc1[N+](=O)[O-]	PLC-gamma1 inh 12.7
Brc1ccc(OCCCCCN2CCOCC2)cc1	PLC-gamma1 inh 9.7
CC1=NN(c2cccc(C(=O)O)c2)C(=O)/C1=C\C=C\c1ccco1	PLC-gamma1 inh 23.4
COc1ccc(/C=C2\CCCC3C2=NN(C(=O)COC(=O)CNC(=O)c2ccccc2)C3c2ccc(OC)cc2)cc1 (stereo not drawn)	ADAM10 inh 21.2
Cc1cc(NS(=O)(=O)c2ccc(NC(=O)CSc3nnc(-c4cnccn4)n3-c3ccccc3)cc2)nc(C)n1	none
Cc1nc2ccccn2c(=O)c1NC(=O)COc1ccccc1	none
C[C@@H]1COc2cccc(N3CCSCC3)c2S(=O)(=O)N1C	none
CCOC(=O)c1ccc(NC(=O)C2(c3ccc(Cl)cc3)CCCC2)cc1	none
COc1ccc(Nc2ccc3c(c2)=NC2(CCCCC2)[N+]=3[O-])cc1	ADAM17 inh 9.7
CCOC(=O)c1cnn(-c2c(Cc3ccccc3)c(C)nc3c(-c4ccccc4)c(C)nn23)c1N	ADAM17 inh 10.0
CCOc1nc2ccccc2cc1/C=C/C(=O)O	none
CC1(C)N=C(N)N=C(N)N1c1ccc(CCCCc2ccccc2)cc1	PLC-gamma1 inh 10.5
CC(C)C[C@H](NC(=O)c1[nH]cnc1C(=O)N[C@@H](Cc1ccccc1)C(=O)OC(C)(C)C)C(=O)OCc1ccccc1	none
Cc1cc(OCC(=O)OCC(=O)NC2CCCCC2C)ccc1Cl (stereo not drawn)	none
O=C1c2[nH]nc(-c3ccccc3)c2C(c2ccc(F)cc2)N1Cc1ccccc1 (stereo not drawn)	none
CN(C)CCCNc1oc(-c2ccccc2)nc1C#N	none
CC[C@H]1C=C[C@@H](C(C(=O)OC)C(=O)OC)CN1C(C)=O	PLC-gamma1 inh 25.2
C[C@H](O)[C@@H]1CN2CCc3c([nH]c4cccc(-c5ccccc5)c34)[C@@H]2C[C@@H]1N(C)C(=O)c1ccco1	none
O=C(Nc1nc(-c2cccs2)cs1)c1ccc(S(=O)(=O)N2CCCC2)cc1	none

Screens (PubChem BioAssay)
